± gives the standard deviation.
Tests used:
Details in all cases: modulator concentration 10 µM
[1] = tested on: RAW-Dual (murine macrophage reporter line); experiment: NF-kB reporter (SEAP) activity fold change vs agonist alone; higher = enhanced NF-kB activity
How it was run: (§1)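 RAW-Dual murine macrophage reporter cells were seeded at 50 000 per well in 384-well plates and pre-incubated 1 hour at 37 °C with compound pin-transferred to 10 μM final. After 1 hour, a PRR agonist was added and cells incubated overnight. Supernatant NF-κB (SEAP, QUANTI-Blue, 620 nm absorbance) and IRF (Lucia luciferase, QUANTI-Luc, luminescence) signals were divided by the mean agonist-only control on the same plate to give fold change. Two replicate plates were averaged, with errors by propagation.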

[2] = tested on: RAW-Dual (murine macrophage reporter line); experiment: IRF reporter (Lucia luciferase) activity fold change vs agonist alone; higher = enhanced IRF activity
How it was run: as §1

[3] = tested on: RAW-Dual (murine macrophage reporter line); experiment: viability score (confluency relative to resting cells, overnight) (fraction); higher = more viable, active = viable (0.7 or more)
How it was run: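 RAW-Dual macrophages in 384-well plates were incubated overnight with compound, final concentration 10 μM. Confluency images from IncuCyte were processed in IncuCyte software into two masks covering all imaged wells. The viability score is each well's confluency relative to resting cells, and a compound met the cutoff when both masks exceeded 70% of resting cells.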

[4] = agonist: CpG ODN 1826 0.5 ug/mL

Compound	NF-kB reporter [1, 4]	NF-kB reporter ([1]; agonist: LPS 0.1 ug/mL)	NF-kB reporter ([1]; agonist: MPLA […])	IRF reporter ([2]; agonist: 3'3'-cGAMP 10 ug/mL)	IRF reporter ([2]; agonist: LPS 0.1 ug/mL)	IRF reporter ([2]; agonist: MPLA […])	viability score [3]
O=C(Nc1ccc(-c2cn3ccsc3n2)cc1)NC1CCCCC1	2.23 ± 0.14	1.16 ± 0.12	1.59 ± 0.11	0.5 ± 0.032	0.923 ± 0.086	1.22 ± 0.18	0.826 (active)
COCCn1c(C)cc(C(=O)CSc2ncnc3sc4c(c23)CCC4)c1C	0.991 ± 0.067	1.11 ± 0.12	1.02 ± 0.079	1.04 ± 0.036	1.43 ± 0.12	1.16 ± 0.12	0.994 (active)
CCCCN(CCCC)CC(=O)Nc1c2c(nc3ccccc13)CCC2.O=C(O)C(=O)O	0.63 ± 0.035	1.1 ± 0.067	1.15 ± 0.068	1.38 ± 0.053	1.98 ± 0.13	0.98 ± 0.15	0.308 (inactive)
C[C@@H](O[C@H]1OCCN(Cc2nc(=O)[nH][nH]2)[C@H]1c1ccc(F)cc1)c1cc(C(F)(F)F)cc(C(F)(F)F)c1 [Prestw-1600]	0.345 ± 0.022	0.516 ± 0.058	0.333 ± 0.023	1.64 ± 0.067	1.23 ± 0.078	0.969 ± 0.13	0.264 (inactive)
CSc1nnc2c(n1)[nH]c1c(C)cccc12	1.01 ± 0.082	0.931 ± 0.096	0.904 ± 0.098	0.989 ± 0.066	1.31 ± 0.25	1.42 ± 0.33	1.02 (active)
CN1CCN(C(=O)c2cc(-c3ccccc3)nc3ccccc23)CC1	1.03 ± 0.11	0.906 ± 0.059	0.957 ± 0.043	0.941 ± 0.15	0.923 ± 0.051	0.884 ± 0.081	0.996 (active)
O=C(Nc1ccc(F)cc1)c1ccco1	0.904 ± 0.074	1.11 ± 0.12	1 ± 0.038	0.879 ± 0.15	1.03 ± 0.042	0.915 ± 0.11	0.996 (active)
O=S(=O)(NCc1ccccn1)c1cccc(Cl)c1	0.918 ± 0.039	0.986 ± 0.12	1.06 ± 0.057	1.02 ± 0.061	1.32 ± 0.17	1.49 ± 0.46	0.986 (active)
COc1cccc(-c2cc(C(=O)N3CCC(Oc4cc(C)n(C)c(=O)c4)CC3)n(C)n2)c1	1.01 ± 0.11	0.994 ± 0.1	0.983 ± 0.06	0.991 ± 0.059	0.964 ± 0.066	0.938 ± 0.085	1 (active)
COc1ccc(C2NN(Cc3ccccc3)C3C(=O)N(C)C(=O)C23)cc1 (centres undefined)	0.902 ± 0.058	0.945 ± 0.088	1.13 ± 0.086	1.26 ± 0.068	1.33 ± 0.29	1.46 ± 0.5	0.955 (active)
COc1cccc(N2C(=O)CN(Cc3ccccc3)C3CS(=O)(=O)CC32)c1 (centres undefined)	1.43 ± 0.078	0.719 ± 0.057	1.49 ± 0.093	0.322 ± 0.034	0.237 ± 0.05	0.216 ± 0.075	0.832 (active)
O=C(NCCN1CCOCC1)c1ccccc1Br	0.967 ± 0.081	1.13 ± 0.089	0.952 ± 0.035	1.02 ± 0.15	1.13 ± 0.12	0.897 ± 0.18	0.997 (active)
O=C(Nc1ccc(S(=O)(=O)Nc2ccc(F)cc2)cc1)C(F)(F)F	0.992 ± 0.11	1.03 ± 0.069	0.93 ± 0.061	1.12 ± 0.027	1.37 ± 0.22	1.14 ± 0.098	1.01 (active)
O=C(O)CSCC(=O)NC1CCSC1=O (centres undefined)	0.824 ± 0.065	0.898 ± 0.11	1.04 ± 0.12	1.01 ± 0.06	1.36 ± 0.13	1.5 ± 0.15	1 (active)
CCn1c(=O)c2c(nc(/C=C/c3ccc(OC)c(OC)c3)n2C)n(CC)c1=O	1.56 ± 0.31	1.27 ± 0.33	1.14 ± 0.094	0.721 ± 0.044	1.21 ± 0.27	1.32 ± 0.26	0.986 (active)
CCCCCOC(=O)COc1ccc(S(=O)(=O)c2ccc(OCC(=O)OCCCCC)cc2)cc1	0.959 ± 0.079	0.964 ± 0.094	1.12 ± 0.14	1.02 ± 0.032	1.33 ± 0.21	1.61 ± 0.25	1.03 (active)
O=C(CC1CC1)N1CCN(c2cc(C(F)(F)F)ncn2)CC1	0.929 ± 0.04	0.963 ± 0.081	1.29 ± 0.13	1.04 ± 0.091	1.04 ± 0.18	1.01 ± 0.43	1.01 (active)
CCC(C(=O)N1CC(Nc2cnccn2)C1)c1ccccc1 (centres undefined)	0.995 ± 0.052	1.06 ± 0.12	0.996 ± 0.14	1.03 ± 0.067	1.24 ± 0.085	1.19 ± 0.09	0.984 (active)
CCN(CC)c1ccc(C=Nn2nnnc2N)c(O)c1	1.01 ± 0.078	0.869 ± 0.1	1.13 ± 0.11	0.942 ± 0.039	1.06 ± 0.13	1.44 ± 0.29	0.955 (active)
CCc1ccc2ncc(C#N)c(Nc3cc(OC)c(OC)c(OC)c3)c2c1.Cl	1.37 ± 0.071	1.24 ± 0.17	0.931 ± 0.066	0.712 ± 0.038	0.607 ± 0.078	0.725 ± 0.17	0.903 (active)
COC(=O)C1=CN(C2CC2)C=C(C(=O)OC)C1c1ccccc1OC	0.917 ± 0.074	1.05 ± 0.058	0.97 ± 0.061	0.934 ± 0.074	1.22 ± 0.17	1 ± 0.097	1.01 (active)
Brc1ccc(Cn2c(CN3CCCC3)nc3ccccc32)cc1	0.679 ± 0.17	1.05 ± 0.092	1.07 ± 0.08	0.775 ± 0.029	1.12 ± 0.18	1.16 ± 0.22	0.957 (active)
CCOC(=O)C1=C(C)NC(C)=C(C(=O)OC)C1c1cccc([N+](=O)[O-])c1 (centres undefined)	0.706 ± 0.055	0.763 ± 0.088	0.859 ± 0.076	1.02 ± 0.049	1.44 ± 0.098	1.37 ± 0.11	0.985 (active)
Cc1cn(C2C=CC(CO)O2)c(=O)[nH]c1=O (centres undefined)	1.02 ± 0.15	0.902 ± 0.27	0.981 ± 0.06	0.886 ± 0.041	1.04 ± 0.27	1.04 ± 0.2	0.984 (active)
Cc1ccc(CN2CCN(N=Cc3c4ccccc4cc4ccccc34)CC2)cc1	0.75 ± 0.071	0.881 ± 0.044	1.12 ± 0.1	0.855 ± 0.048	1.37 ± 0.08	1.25 ± 0.13	0.998 (active)
CN(C)CCN(Cc1ccccc1)c1ccccn1.Cl	0.731 ± 0.19	0.911 ± 0.052	0.927 ± 0.064	0.811 ± 0.074	0.954 ± 0.22	0.854 ± 0.081	1.01 (active)
COS(=O)(=O)[O-].C[N+]1(C)CCC(=C(c2ccccc2)c2ccccc2)CC1	1.35 ± 0.061	1.09 ± 0.093	1.76 ± 0.32	0.849 ± 0.047	0.979 ± 0.15	0.823 ± 0.18	0.958 (active)
